Reference: PubChem BioAssay
Values joined by “and” are separate entries in the source; they are usually repeats but may differ in a detail not shown here. Equal values may be shown once. Where a structure was tested more than once in an assay, its records may differ in their call. Active and inactive are the calls of the source. Unless noted, no stated cut-off is given here; in the data, active means parasite load remaining mostly below about 12% (no sharp cut-off); inactive means mostly above about 10%.

Columns and labels:
[1] = P. berghei load reduction in hepatocytes – cell-based, HepG2, luciferase luminescence, HepG2 viability, primary screen (AID 624349);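 further: 100% = mean of DMSO negative control wells on the same plate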; settings: P. berghei liver stage in HepG2, luciferase luminescence, concentration not given here; parasite load remaining: stronger effect = lower value; viability: measured here: HepG2 viability without parasites
[2] = viability loss with induced miR-34 in A549 – imaging, A549 dox-inducible miR-34, nuclei and caspase counts, primary screen (AID 1347080;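 active means compounds whose cell count with miR-34 switched on is under 0.7 times the count with it off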); settings: A549 miR-34 inducible, Hoechst nuclei count, 48 h
[3] = MELAS cybrid and Rieske KO viability enhancers – cell-based, MELAS cybrids, Rieske KO mouse fibroblasts, CellTiter-Glo, primary screen (AID 1508586;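 active means mean z-score across replicates of 1.96 or higher in either the MELAS or the Rieske mutant cell line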;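 further: z relative to plate mean and SD of compound and empty wells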); settings: low glucose
[4] = galactose survival enhancers in mitochondrial complex I cybrids – cell-based, galactose medium, ATP luminescence, primary screen (AID 1645843;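 active means z-score of at least 1.8 in each of two replicates, scored against plate mean and spread of sample wells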;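 further: positive z means more ATP and so rescue of galactose-driven cybrid death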); settings: complex I mutant cybrid cells, 72 h, stronger effect = higher value
[5] = compounds altering viability of human ES cells (AID 493140; call rule not given here;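 further: cells exposed to compounds for four days before counting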); settings: human embryonic stem cell survival screen; stronger effect = higher value
[6] = stronger effect = lower value, cell number ratio, induced over uninduced
[7] = measured here: relative caspase fold change +Dox/-Dox
[8] = measured here: total cells with miR-34 induction, stronger effect = lower value
[9] = measured here: total cells without miR-34 induction
[10] = MELAS cybrid survival, CellTiter-Glo 48 h, stronger effect = higher value
[11] = Rieske KO mouse fibroblast survival, CellTiter-Glo 72 h

In the case of `O=C(OC1CC2CC3C[C@@H](C1)N2CC3=O)c1c[nH]c2ccccc12` (stereo partly drawn), the parasite load remaining [1] is reported as 57.9% (inactive), the viability [1] is reported as 134% and the fold change [2, 6] is reported as 0.838 (inactive). For the same compound, the fold change [2, 7] was 1.48, the cell count [2, 8] was 8850 and the cell count [2, 9] was 10600. For the same compound, the z-score [3, 10] was -0.0411 (inactive), the z-score [3, 11] was -0.329 and the z-score [4] was 1.09 (inactive).

For `CC(C)C[C@H]1C(=O)N2CCC[C@H]2[C@]2(O)O[C@](NC(=O)[C@@H]3C=C4c5cccc6[nH]c(Br)c(c56)CC4N(C)C3)(C(C)C)C(=O)N12` (stereo partly drawn), the parasite load remaining [1] was 20.7% (inactive) and 22.3% (inactive), the viability [1] was 50% and 138% and the fold change [2, 6] was 0.897 (inactive) and 0.925 (inactive). For the same compound, the fold change [2, 7] was 1.56 and 1.14, the cell count [2, 8] was 7190 and 8820 and the cell count [2, 9] was 8020 and 9530. For the same compound, the z-score [3, 10] was -0.909 (inactive), the z-score [3, 11] was 0.597 and the z-score [4] was 0.045 (inactive).

For `CN1[C@@H](C[C@H](O)c2ccccc2)CCC[C@H]1CC(=O)c1ccccc1`, the parasite load remaining [1] was 53.1% (inactive), the viability [1] was 128% and the fold change [2, 6] was 0.934 (inactive). For the same compound, the fold change [2, 7] was 1.15, the cell count [2, 8] was 9500 and the cell count [2, 9] was 10200. For the same compound, the z-score [3, 10] was -0.675 (inactive), the z-score [3, 11] was -0.32 and the z-score [4] was 0.205 (inactive).

In the case of `CCC(=O)OC(OP(=O)(CCCCc1ccccc1)CC(=O)N1C[C@H](C2CCCCC2)C[C@H]1C(=O)O)C(C)C` (stereo partly drawn), the parasite load remaining [1] is reported as 49.8% (inactive), the viability [1] is reported as 108% and the fold change [2, 6] is reported as 0.948 (inactive). It also gave a fold change [2, 7] of 2.49, a cell count [2, 8] of 10100 and a cell count [2, 9] of 10700. The z-score [3, 10] was 0.354 (inactive) and -0.69 (inactive), the z-score [3, 11] was -0.176 and -1.17 and the z-score [4] was 0.59 (inactive).

With `CC(C)C[C@H](NC(=O)[C@@H](Cc1c[nH]c2ccccc12)NC(=O)[C@H](Cc1ccc(O)cc1)NC(=O)[C@H](CO)NC(=O)[C@H](Cc1c[nH]c2ccccc12)NC(=O)[C@H](Cc1cnc[nH]1)NC(=O)[C@@H]1CCC(=O)N1)C(=O)N[C@@H](CCCN=C(N)N)C(=O)N1CCC[C@H]1C(=O)NCC(N)=O` the parasite load remaining [1] was 20.9% (inactive), the viability [1] was 68.5% and the fold change [2, 6] was 0.921 (inactive). For the same compound, the fold change [2, 7] was 1.16, the cell count [2, 8] was 9400 and the cell count [2, 9] was 10200. The z-score [3, 10] was 0.161 (inactive), the z-score [3, 11] was -0.118 and the z-score [4] was 0.68 (inactive).

For `C=C1CC[C@H](O)C/C1=C/C=C1\CCC[C@]2(C)[C@@H]([C@H](C)CCCC(C)(C)O)CC[C@@H]12`, the survival [5] was 84.6 (inactive), the parasite load remaining [1] was 63.8% (inactive) and the viability [1] was 110%. The fold change [2, 6] was 1.02 (inactive) and 0.856 (inactive), the fold change [2, 7] was 1.06 and 1.42 and the cell count [2, 8] was 6030 and 8450. For the same compound, the cell count [2, 9] was 5930 and 9870, the z-score [3, 10] was 0.872 (inactive) and the z-score [3, 11] was 0.441. For the same compound, the z-score [4] was -1.75 (inactive).

With `CO[C@@H]1[C@@H](OC(N)=O)[C@H](O)[C@H](Oc2ccc3c(O)c(NC(=O)c4ccc(O)c(CC=C(C)C)c4)c(=O)oc3c2C)OC1(C)C` the parasite load remaining [1] was 81.2% (inactive), the viability [1] was 108% and the fold change [2, 6] was 0.831 (inactive). For the same compound, the fold change [2, 7] was 1.55, the cell count [2, 8] was 9200 and the cell count [2, 9] was 11100. For the same compound, the z-score [3, 10] was 0.157 (inactive), the z-score [3, 11] was 0.871 and the z-score [4] was 1.12 (inactive).

For `C[N+](C)(C)[C@@H](Cc1c[nH]c(=S)[nH]1)C(=O)[O-]`, the parasite load remaining [1] was 52.4% (inactive), the viability [1] was 234% and the fold change [2, 6] was 0.872 (inactive). The fold change [2, 7] was 1.27, the cell count [2, 8] was 9810 and the cell count [2, 9] was 11300. For the same compound, the z-score [3, 10] was -0.462 (inactive), the z-score [3, 11] was -0.623 and the z-score [4] was 0.805 (inactive).

In the case of `C[C@H](C(=O)O)c1cccc(C(=O)c2ccccc2)c1`, the survival [5] is reported as 115 (inactive), the parasite load remaining [1] is reported as 42.4% (inactive) and the viability [1] is reported as 93%. The fold change [2, 6] was 0.744 (inactive), the fold change [2, 7] was 1.59 and the cell count [2, 8] was 7940. The cell count [2, 9] was 10700, the z-score [3, 10] was -0.319 (inactive) and the z-score [3, 11] was -0.518. For the same compound, the z-score [4] was 0.4 (inactive).

With `COc1ccc(C(=O)/C(Br)=C\C(=O)O)cc1` the parasite load remaining [1] was 25.4% (inactive), the viability [1] was 107% and the fold change [2, 6] was 0.888 (inactive). For the same compound, the fold change [2, 7] was 1.39, the cell count [2, 8] was 9940 and the cell count [2, 9] was 11200. The z-score [3, 10] was -0.188 (inactive), the z-score [3, 11] was -0.289 and the z-score [4] was -0.925 (inactive).

With `CC[C@@H]1OC(=O)C[C@H](O)[C@@H](C)[C@@H](O[C@@H]2O[C@H](C)[C@@H](O[C@H]3C[C@@](C)(O)[C@@H](O)[C@H](C)O3)[C@H](N(C)C)[C@H]2O)[C@@H](C=O)C[C@@H](C)C(=O)/C=C/C(C)=C\[C@@H]1CO[C@H]1O[C@@H](C)[C@H](O)[C@H](OC)[C@@H]1OC` the parasite load remaining [1] was 27.3% (inactive), the viability [1] was 67% and the fold change [2, 6] was 0.839 (inactive). It also gave a fold change [2, 7] of 1.48, a cell count [2, 8] of 9360 and a cell count [2, 9] of 11200. For the same compound, the z-score [3, 10] was 0.258 (inactive), the z-score [3, 11] was -0.691 and the z-score [4] was 0.54 (inactive).

With `CC[C@]1(O)C[C@H]2CN(CCc3c([nH]c4ccccc34)[C@@](C(=O)OC)(c3cc4c(cc3OC)N(C)[C@H]3[C@@](O)(C(N)=O)[C@H](O)[C@]5(CC)C=CCN6CC[C@]43[C@@H]65)C2)C1` the parasite load remaining [1] was 29.7% (inactive), the viability [1] was 79.5% and the fold change [2, 6] was 1.02 (inactive). It also gave a fold change [2, 7] of 1.58, a cell count [2, 8] of 1810 and a cell count [2, 9] of 1780. For the same compound, the z-score [3, 10] was -2.11, the z-score [3, 11] was 2.09 and the z-score [4] was -1.99 (inactive).

In the case of `CC1=C(CC(=O)O)c2cc(F)ccc2/C1=C/c1ccc(S(C)=O)cc1` (stereo not drawn), the survival [5] is reported as 19.2 (inactive), the parasite load remaining [1] is reported as 88.6% (inactive) and 52.4% (inactive) and the viability [1] is reported as 91.8% and 138%. For the same compound, the fold change [2, 6] was 0.93 (inactive), the fold change [2, 7] was 1.38 and the cell count [2, 8] was 9820. For the same compound, the cell count [2, 9] was 10600, the z-score [3, 10] was -0.379 (inactive) and the z-score [3, 11] was -0.389. For the same compound, the z-score [4] was 0.615 (inactive).

With `CC1/C=C/C=C/CC/C=C/C=C/C=C/C=C/C(O[C@@H]2O[C@H](C)[C@@H](O)[C@H](N)[C@@H]2O)CC(O)C(C(=O)O)C(O)CC(=O)CC(O)C(O)CCC(O)CC(O)CC(O)CC(=O)OC(C)C(C)C1O` (stereo partly drawn) the parasite load remaining [1] was 90.8% (inactive) and 24.4% (inactive), the viability [1] was 111% and 90.5% and the fold change [2, 6] was 0.86 (inactive) and 0.844 (inactive). The fold change [2, 7] was 1.56 and 1.28, the cell count [2, 8] was 9420 and 8760 and the cell count [2, 9] was 11000 and 10400. The z-score [3, 10] was 2.26 (active) and 0.353 (inactive), the z-score [3, 11] was 0.0499 and 0.288 and the z-score [4] was 0.5 (inactive).

For `CNCCC=C1c2ccccc2C=Cc2ccccc21`, the survival [5] was 0.833 (inactive), the parasite load remaining [1] was 45.3% (inactive) and 67.3% (inactive) and the viability [1] was 45.5% and 71.9%. The fold change [2, 6] was 0.862 (inactive), the fold change [2, 7] was 1.27 and the cell count [2, 8] was 6810. For the same compound, the cell count [2, 9] was 7910, the z-score [3, 10] was 0.194 (inactive) and the z-score [3, 11] was 0.365.
